# According to PubChem BioAssay (EPA / NIEHS):
# The source made the active and inactive calls. Rule for the calls: active = hit-call score of the fitted dose curve at least 0.9, where 1 is the maximum; inactive = score below 0.9.
# Target: Cellular tumor antigen p53 (Homo sapiens) (UniProt P04637)
# Test: ATG_p53_CIS: Attagene CIS-FACTORIAL HepG2 Assay for human p53 Transcription Factor (AID 2282994)
# Conditions: HepG2 p53 cis-element reporter, Attagene mRNA; actives raise or lower the signal
# Description: ATG_CIS is a cell-based, multiplexed-readout assay that uses HepG2, a human liver cell line, with measurements taken at 24 hours after chemical dosing in a 24-well plate.ATG_p53_CIS is one of 52 assay component(s) measured or calculated from the ATG_CIS assay. It is designed to make measurements of mRNA induction, a form of inducible reporter, as detected with fluorescence intensity signals by Reverse transcription polymerase chain reaction (RT-PCR) and Capillary electrophoresis technology.Data from the assay component ATG_p53_CIS was analyzed into 1 assay endpoint. This assay endpoint, ATG_p53_CIS, was analyzed with bidirectional fitting relative to DMSO as the negative control and baseline of activity. Using a type of inducible reporter, measures of mRNA for gain or loss-of-signal activity can be used to understand the reporter gene at the transcription factor-level as they relate to the gene TP53. Furthermore, this assay endpoint can be referred to as a primary readout, because this assay has produced multiple assay endpoints where this one serves a reporter gene function. To generalize the intended target to other relatable targets, this assay endpoint is annotated to the dna binding intended target family, where the subfamily is tumor suppressor.
# Human liver HepG2 cells are transiently transfected with multiple reporter transcription units (MRTUs) in 6-well plates using FuGene 6 reagent (Roche; 3 ml FuGene/1 mg DNA). The MRTU constructs are regulated by a cis-regulating element (promoter). […] A major difference between the CIS and TRANS system is that in CIS activities of endogenous TFs are measured, whereas the TRANS assay evaluates changes in activities of exogenous, chimeric NR-Gal4 proteins. […] At the end of 24 hour incubation, total RNA was isolated using TriZol reagent (Invitrogen). The isolated RNA is then reverse-transcribed using oligo(dT) primer and Mo-MLV reverse transcriptase (Invitrogen) with DNAse I (Ambion) treatment for 30 min. The one-tenth of the produced cDNA was amplified by PCR using Taq DNA polymerase (Invitrogen) and two reporter sequence-specific primers. The PCR products were fluorescently labeled by primer extension with 6-arboxyfluorescein (6-FAM) 5'-labeled reporter sequence-specific primer (2 min at 95 C, 20 s at 68 C and 10 min at 72 C) and these products were digested with 5U of HpaI (New England Biolabs) for 2h at 37 C. The fragments were purified using Qiaquick PCR columns (Qiagen), analyzed on an ABI 3130xL genetic analyzer (Applied Biosystems) with peak positions identified by using a set of X-rhodamine (ROX)-labeled MapMarker1000 molecular weight standards (BioVentures). The raw capillary electrophoresis data was processed using Attagraph software (Attagene).
# Chain of Cellular tumor antigen p53 (Homo sapiens) (P04637 whole entry, looked up): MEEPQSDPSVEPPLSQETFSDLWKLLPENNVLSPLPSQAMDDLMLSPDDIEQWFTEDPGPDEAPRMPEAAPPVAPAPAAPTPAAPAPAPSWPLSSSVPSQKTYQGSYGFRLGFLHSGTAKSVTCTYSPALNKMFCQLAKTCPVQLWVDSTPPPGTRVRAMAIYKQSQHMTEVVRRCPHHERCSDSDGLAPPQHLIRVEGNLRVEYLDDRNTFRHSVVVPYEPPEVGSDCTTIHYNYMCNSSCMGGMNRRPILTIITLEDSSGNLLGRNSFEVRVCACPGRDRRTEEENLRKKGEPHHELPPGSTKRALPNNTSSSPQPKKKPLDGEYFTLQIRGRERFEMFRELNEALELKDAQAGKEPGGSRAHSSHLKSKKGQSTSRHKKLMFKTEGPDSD
Compound,outcome,AC50
Nc1ccc(S(=O)(=O)c2ccc(N)cc2)cc1,inactive,
CN1CCN(Cc2cc(-c3ccc4[nH]c(=O)oc4c3)co2)[C@@H](c2ccc(F)cc2)C1,,12.1 µM (active)
CC1=C(/C=C/C(C)=C/C=C/C(C)=C/CO)C(C)(C)CCC1,inactive,
CCCCN(CCCC)CCCC,inactive,
Nc1ccccc1N,,32.4 µM (active)
Cc1ccc2ncccc2c1,inactive,
O=C(O)Cc1ccccc1Nc1c(Cl)cccc1Cl,inactive,
CC1(C)CC(N=C=O)CC(C)(CN=C=O)C1 (stereo not given),inactive,
OC[C@@H](O)[C@@H](O)[C@H](O)[C@H](O)CO,inactive,
Cc1cc(=O)[nH]c(=S)[nH]1,inactive,
CCCCC(CC)COC(=O)CC(C(=O)OCC(CC)CCCC)S(=O)(=O)O (stereo not given),inactive,
CCCCCCCCCCCCCCCC,inactive,
CN1CCCC1=O,inactive,
c1cc(-c2ccncc2)ccn1,inactive,
COCCOC[C@H](CC1(C(=O)NC2CCC(C(=O)O)CC2)CCCC1)C(=O)Oc1ccc2c(c1)CCC2 (stereo not given in full),inactive,
NS(=O)(=O)c1cc2c(cc1Cl)NCNS2(=O)=O,inactive,
Cc1c(C(=O)O)c(O)cc2c1C(=O)c1c(O)c([C@@H]3O[C@H](CO)[C@@H](O)[C@H](O)[C@H]3O)c(O)c(O)c1C2=O,inactive,
CCCCc1ccc2c(n1)[C@@H](c1ccc(OC)cc1C[C@H](C)C(=O)O)[C@H](C(=O)O)[C@H]2c1ccc2c(c1)OCO2,inactive,
Nc1ccc2c(c1)C(=O)c1ccccc1C2=O,inactive,
CC(=O)OCCOCCOCCOC(C)=O,inactive,

Compound,outcome,AC50
CCOc1ccc2c(c1)C(C)=CC(C)(C)N2,inactive,
CC(C)(C)c1cc(O)c(C(C)(C)C)cc1O,inactive,
CCCCCCC(=O)OCC,inactive,
Oc1ccc2ccccc2c1N=Nc1ccccc1,inactive,
NC(=O)Cn1c(=O)cc(CCN2CCN(c3nccc4sccc34)CC2)c2ccc(F)cc21,inactive,
CC(=O)Oc1ccccc1C(=O)O,inactive,
COc1ccc(C)cc1N,inactive,
Cc1ccc(C(C)C)c(O)c1,inactive,
CCCc1cc(=O)[nH]c(=S)[nH]1,inactive,
O=c1c(O)c(-c2ccc(O)c(O)c2)oc2cc(O)cc(O)c12,,65.6 µM (active)
Nc1nc(N)c2nc(CNc3ccc(C(=O)N[C@@H](CCC(=O)O)C(=O)O)cc3)cnc2n1,inactive,
Clc1cc(Cl)c(Cl)cc1Cl,inactive,
COc1cc(C=O)ccc1O,inactive,
CCCCCCCCCCO,inactive,
Cc1ccc(C)c(O)c1C,inactive,
COCCOCCOC,inactive,
Cc1cc(NC(=O)C(=O)O)cc(C)c1Oc1ccc(O)c2c1CCC2,inactive,
C[Si]1(C)O[Si](C)(C)O[Si](C)(C)O[Si](C)(C)O1,inactive,
CNC(=O)[C@H]1O[C@@H](n2cnc3c(NCc4cc(Cl)ccc4OCc4cc(C)no4)ncnc32)[C@H](O)[C@@H]1N,inactive,
CCOC(=O)CCC(=O)OCC,inactive,
